Assay outcomes (PubChem)
Compounds with a hit are over-represented: about 11% of the library has one in this group of screens.
USP17 inh: human USP17-like deubiquitinase inhibition; purified USP17, Ub-rhodamine cleavage fluorescence, 3 h; actives 6.5% (n = 47,000); inhibition, % at 50 µM; AID 1645855
USP30 block: blocks human USP30 ubiquitin-rhodamine cleavage; Q70CQ3; purified USP30, Ub-rhodamine cleavage fluorescence; inhibition, % at 25 µM; actives 5.3% (n = 47,000)
OTUD3 inh: blocks human OTUD3 ubiquitin-rhodamine cleavage. purified OTUD3, Ub-rhodamine fluorescence, 2 h. AID 1645858. actives 0.7% (n = 47,000). Q5T2D3. inhibition, % at 25 µM
Target sequence (Q5T2D3 whole entry, looked up): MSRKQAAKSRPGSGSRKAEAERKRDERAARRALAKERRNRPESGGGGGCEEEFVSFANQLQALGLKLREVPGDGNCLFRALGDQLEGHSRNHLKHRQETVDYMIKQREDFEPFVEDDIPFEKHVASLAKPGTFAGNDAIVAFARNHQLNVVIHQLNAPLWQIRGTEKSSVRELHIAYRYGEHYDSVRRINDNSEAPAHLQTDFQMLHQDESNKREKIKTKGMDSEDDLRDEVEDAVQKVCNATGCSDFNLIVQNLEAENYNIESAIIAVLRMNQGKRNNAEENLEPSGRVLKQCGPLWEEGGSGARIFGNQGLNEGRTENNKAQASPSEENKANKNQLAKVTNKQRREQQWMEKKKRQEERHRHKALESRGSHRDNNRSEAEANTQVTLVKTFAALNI
USP28 inh: inhibitors of human USP28 deubiquitinase; inhibition, % at 25 µM; actives 3% (n = 47,000); AID 1645857; purified USP28, Ub-rhodamine cleavage fluorescence, 30 min; Q96RU2
* = called active by the depositor. Rule as the data show it: active = inhibition above about 30%; inactive = the rest.

How did COc1ccc(OCc2nc(-c3ccc(N4CCCCCC4)nc3)no2)cc1 do in these assays?
USP17 inh: 5; USP30 block: -254; OTUD3 inh: -38; USP28 inh: -16

What do the screens show for `O=C(c1cc2c(s1)-c1ccsc1CC2)N1CCCCCC1`?
USP17 inh: 38*; USP30 block: 46*; OTUD3 inh: 27; USP28 inh: 23

What do the screens show for `O=C(CCc1c[nH]c2ccccc12)N1C[C@@H](O)[C@H](N2CCCC2)C1`?
USP17 inh: -5; USP30 block: -4; OTUD3 inh: -2; USP28 inh: -12

Results for CCc1ccc(-c2nc(SCC(=O)Nc3ccc4[nH]c(=O)[nH]c4c3)n[nH]2)cc1 ?
USP17 inh: 37*; USP30 block: 58*; OTUD3 inh: 22; USP28 inh: 23

What do the screens show for `COc1cccc2c1OCC(NS(=O)(=O)c1ccc(C(C)=O)cc1)C2` (configuration not stated)?
USP17 inh: -6; USP30 block: -14; OTUD3 inh: -6; USP28 inh: -9

What do the screens show for `O=C(NCc1ccncc1)c1nc(-c2ccc3[nH]ccc3c2)no1`?
USP17 inh: 2; USP30 block: 1; OTUD3 inh: 1; USP28 inh: 5

What do the screens show for `Clc1ccc2c(NCc3cccs3)ncnc2c1`?
USP17 inh: 12; USP30 block: 22; OTUD3 inh: 17; USP28 inh: 34*

How did CC1Cc2ccccc2N1C(=O)Cn1c(CC(=O)N2CCCC2)nc2ccccc21 (configuration not stated) do in these assays?
USP17 inh: -16; USP30 block: 2; OTUD3 inh: -1; USP28 inh: -9

How did CC(C)c1ccc(NC(=O)C2CCN(S(=O)(=O)c3cccc4cnccc34)CC2)cc1 do in these assays?
USP17 inh: -8; USP30 block: 5; OTUD3 inh: -10; USP28 inh: 45*

Results for Cn1c(CC2CCN(C(=O)CCc3ccccc3)C2)nc2cccnc21 (configuration not stated) ?
USP17 inh: -13; USP30 block: -49; OTUD3 inh: -17; USP28 inh: -18

How did COc1cccc([C@@H]2CNC[C@H]2c2cc(=O)[nH]c(NCc3cccnc3)n2)c1 do in these assays?
USP17 inh: -8; USP30 block: 1; OTUD3 inh: 0; USP28 inh: -5

What do the screens show for `COc1ccc(C(CNC(=O)C(c2ccccc2)c2ccccc2)N2CCCC2)cc1` (configuration not stated)?
USP17 inh: -7; USP30 block: -5; OTUD3 inh: -1; USP28 inh: 0

Results for O=C1NCCCCC1NS(=O)(=O)c1cccc(C(F)(F)F)c1 (configuration not stated) ?
USP17 inh: -4; USP30 block: 6; OTUD3 inh: 6; USP28 inh: 0

What do the screens show for `COc1ccc(NC(=O)C2Oc3ccc(C)cc3NC2=O)cc1Cl` (configuration not stated)?
USP17 inh: 75*; USP30 block: 16; OTUD3 inh: -6; USP28 inh: 26

What do the screens show for `CC1CCCN(S(=O)(=O)c2ccc(C(=O)Nc3ccc(S(N)(=O)=O)cc3)cc2)C1` (configuration not stated)?
USP30 block: -3; OTUD3 inh: -1; USP28 inh: -2

What do the screens show for `N#Cc1ccc(S(=O)(=O)N2C[C@@H]3C[C@H](NC(=O)c4ccccc4)[C@H]2C3)cc1`?
USP17 inh: 7; USP30 block: 10; OTUD3 inh: 6; USP28 inh: -1

How did COc1ccc(Nc2nc3c(S(=O)(=O)c4ccc(C(C)C)cc4)nnn3c3ccccc23)cc1 do in these assays?
USP17 inh: 24; USP30 block: 32*; OTUD3 inh: 6; USP28 inh: 10

Results for CCc1cccc(C)c1NC(=O)CSc1nnc(COc2ccccc2)n1CC ?
USP17 inh: -3; USP30 block: 1; OTUD3 inh: 0; USP28 inh: 1

What do the screens show for `O=C(Nc1ccccc1-c1nc(-c2ccccn2)no1)c1ccc(Cl)cc1`?
USP17 inh: 35*; USP30 block: 21; OTUD3 inh: -1; USP28 inh: 0

What do the screens show for `COc1cccc(-c2cc(CC(=O)NCc3c(F)cccc3F)no2)c1`?
USP17 inh: 45*; USP30 block: 27; OTUD3 inh: 11; USP28 inh: 18

How did Cc1cc(=O)[nH]c(Sc2c(-c3ccccc3)c3cc([N+](=O)[O-])ccc3[nH]c2=O)n1 do in these assays?
USP17 inh: 5; USP30 block: -83; OTUD3 inh: -4; USP28 inh: 10

What do the screens show for `CCC(C)c1ccc(-c2csc(Cn3c(CN4CCN(C)CC4)nc4ccccc4c3=O)n2)cc1` (configuration not stated)?
USP17 inh: 58*; USP30 block: -25; OTUD3 inh: 2; USP28 inh: -6

What do the screens show for `N#Cc1cccc(NC(=O)c2cncc(NS(=O)(=O)c3ccccc3)c2)c1`?
USP17 inh: -4; USP30 block: -42; OTUD3 inh: 2; USP28 inh: -5

What do the screens show for `CC1(C)CC(=O)c2ccc(OCc3ccc([N+](=O)[O-])cc3)cc2O1`?
USP17 inh: -4; USP30 block: -11; OTUD3 inh: 2; USP28 inh: 36*

Results for CCc1nc(-c2cccc(NC(=O)C3CC(=O)N(c4ccc(C)c(C)c4)C3)c2)no1 (configuration not stated) ?
USP17 inh: 60*; USP30 block: 60*; OTUD3 inh: 27; USP28 inh: 27

Results for COc1ccc(Cn2nnc(C(=O)NC3CCCCC3)c2-n2cccc2)cc1 ?
USP17 inh: 48*; USP30 block: 11; OTUD3 inh: 22; USP28 inh: 42*

How did Cc1cccc(Cn2cc(C(=O)O)c3ccccc3c2=O)c1 do in these assays?
USP17 inh: -5; USP30 block: -4; OTUD3 inh: 0; USP28 inh: 8

How did COC(=O)c1ccc2c(=O)n(CCCCCC(=O)NCCc3ccc(S(N)(=O)=O)cc3)c(=O)[nH]c2c1 do in these assays?
USP17 inh: 27; USP30 block: 88*; OTUD3 inh: 21; USP28 inh: 86*

Results for CCN(CC)c1ncc2c(n1)CCC(C(=O)N1CCCC1)C2 (configuration not stated) ?
USP17 inh: 0; USP30 block: 12; OTUD3 inh: 9; USP28 inh: 45*

What do the screens show for `CCn1c(COc2cccc(C(F)(F)F)c2)nnc1SCc1ccc(Cl)cc1`?
USP17 inh: 36*; USP30 block: 58*; OTUD3 inh: 24; USP28 inh: 59*

How did CNC(=O)c1cnn2c(C3CCN(Cc4ccccc4F)CC3)ccnc12 do in these assays?
USP17 inh: 6; USP30 block: 8; OTUD3 inh: 5; USP28 inh: 1

How did O=C(Cc1nnc(-c2cnccn2)o1)Nc1ccc(Cl)cc1 do in these assays?
USP17 inh: 10; USP30 block: 38*; OTUD3 inh: 18; USP28 inh: 23

How did O=C(Cc1ccc(Cl)cc1)Nc1cc(-c2ccccn2)no1 do in these assays?
USP17 inh: 40*; USP30 block: 5; OTUD3 inh: 0; USP28 inh: 1

How did Cc1ccc2nc(N3C(=O)c4oc5ccccc5c(=O)c4C3c3ccco3)sc2c1 (configuration not stated) do in these assays?
USP17 inh: -9; USP30 block: -49; OTUD3 inh: 4; USP28 inh: 4
